{"source": "the supplement of paper PMC6658780", "note": "Counter-ions that a name gives are not always drawn. ± gives the standard deviation of the averaged measurements.", "data": [{"system": "Klebsiella pneumoniae KPC-119", "experiment": "percent growth inhibition of drug + antibiotic vs DMSO control; higher = more growth inhibition", "conditions": "antibiotic (0.125x MIC): gentamicin; 20 µM", "units": {"percent growth inhibition": "%"}, "values": [{"smiles": "Nc1nc(/C(=C/CC(=O)O)C(=O)N[C@@H]2C(=O)N3C(C(=O)O)=CCS[C@H]23)cs1", "note": "[Ceftibuten]", "percent growth inhibition": "99.37 ± 0.26"}, {"smiles": "NCC[C@H](O)C(=O)N[C@@H]1C[C@H](N)[C@@H](O[C@H]2O[C@H](CN)[C@@H](O)[C@H](O)[C@H]2O)[C@H](O)[C@H]1O[C@H]1O[C@H](CO)[C@@H](O)[C@H](N)[C@H]1O", "note": "[Amikacin hydrate]", "percent growth inhibition": "99.83 ± 0.21"}, {"smiles": "C=CC1=C(C(=O)O)N2C(=O)[C@@H](NC(=O)/C(=N\\OCC(=O)O)c3csc(N)n3)[C@H]2SC1", "note": "[Cefixime]", "percent growth inhibition": "97.5 ± 3.4"}, {"smiles": "CCCCC(CC)CNC(=N)NC(=N)NCCCCCCNC(=N)NC(=N)NCC(CC)CCCC", "note": "(stereo not given) [Alexidine dihydrochloride]", "percent growth inhibition": "99.929 ± 0.046"}, {"smiles": "CC1COc2c(N3CCN(C)CC3)c(F)cc3c(=O)c(C(=O)O)cn1c23", "note": "(stereo not given) [Ofloxacin]", "percent growth inhibition": "99.953 ± 0.055"}]}, {"system": "Klebsiella pneumoniae KPC-119", "experiment": "percent growth inhibition of drug + antibiotic vs DMSO control; higher = more growth inhibition", "conditions": "antibiotic (0.125x MIC): meropenem; 20 µM", "units": {"percent growth inhibition": "%"}, "values": [{"smiles": "Nc1nc(/C(=C/CC(=O)O)C(=O)N[C@@H]2C(=O)N3C(C(=O)O)=CCS[C@H]23)cs1", "note": "[Ceftibuten]", "percent growth inhibition": "94.5 ± 4.1"}, {"smiles": "NCC[C@H](O)C(=O)N[C@@H]1C[C@H](N)[C@@H](O[C@H]2O[C@H](CN)[C@@H](O)[C@H](O)[C@H]2O)[C@H](O)[C@H]1O[C@H]1O[C@H](CO)[C@@H](O)[C@H](N)[C@H]1O", "note": "[Amikacin hydrate]", "percent growth inhibition": "99.71 ± 0.1"}, {"smiles": "CCCCC(CC)CNC(=N)NC(=N)NCCCCCCNC(=N)NC(=N)NCC(CC)CCCC", "note": "(stereo not given) [Alexidine dihydrochloride]", "percent growth inhibition": "100.04 ± 0.0019"}, {"smiles": "CC1COc2c(N3CCN(C)CC3)c(F)cc3c(=O)c(C(=O)O)cn1c23", "note": "(stereo not given) [Ofloxacin]", "percent growth inhibition": "99.92 ± 0.12"}]}, {"system": "Klebsiella pneumoniae NCTC-13439", "experiment": "percent growth inhibition of drug + antibiotic vs DMSO control; higher = more growth inhibition", "conditions": "antibiotic (0.125x MIC): ciprofloxacin; 7 µM", "units": {"percent growth inhibition": "%"}, "values": [{"smiles": "N=C(NCCCCCCNC(=N)NC(=N)Nc1ccc(Cl)cc1)NC(=N)Nc1ccc(Cl)cc1", "note": "[Chlorhexidine]", "percent growth inhibition": "38.3 ± 1.2"}, {"smiles": "Cc1nc2n(c(=O)c1CCN1CCC(c3noc4cc(F)ccc34)CC1)CCCC2", "note": "[Risperidone]", "percent growth inhibition": "15.5 ± 4.5"}, {"smiles": "C#C[C@]1(OC(C)=O)CC[C@H]2[C@@H]3CCC4=CC(=NO)CC[C@@H]4[C@H]3CC[C@@]21CC", "note": "(mixture of isomers) [Norgestimate]", "percent growth inhibition": "-7.59 ± 3.1"}, {"smiles": "Cc1c(F)c(N2CCNC(C)C2)cc2c1c(=O)c(C(=O)O)cn2C1CC1", "note": "(stereo not given) [Grepafloxacin]", "percent growth inhibition": "18.9 ± 3.6"}, {"smiles": "COc1c(N2C[C@@H]3CCCN[C@@H]3C2)c(F)cc2c(=O)c(C(=O)O)cn(C3CC3)c12", "note": "[Moxifloxacin]", "percent growth inhibition": "25.8 ± 7.3"}, {"smiles": "CC(=O)CCCCn1c(=O)c2c(ncn2C)n(C)c1=O", "note": "[Pentoxifylline]", "percent growth inhibition": "2.24 ± 1.5"}, {"smiles": "CCN1CCN(c2cc3c(cc2F)c(=O)c(C(=O)O)cn3C2CC2)CC1", "note": "[Enrofloxacin]", "percent growth inhibition": "7.59 ± 7.8"}, {"smiles": "NC(=O)N/N=C/c1ccc([N+](=O)[O-])o1", "note": "[Nitrofural]", "percent growth inhibition": "10.1 ± 18"}, {"smiles": "NC1CCN(c2nc3c(cc2F)c(=O)c(C(=O)O)cn3-c2ccc(F)cc2F)C1", "note": "(stereo not given) [Tosufloxacin hydrochloride]", "percent growth inhibition": "88.1 ± 8.8"}, {"smiles": "NC1CCN(c2c(F)cc3c(=O)c(C(=O)O)cn(C4CC4)c3c2Cl)C1", "note": "(stereo not given) [Clinafloxacin]", "percent growth inhibition": "13.8 ± 8.5"}, {"smiles": "O=C(OCC(O)CO)c1ccccc1Nc1ccnc2cc(Cl)ccc12", "note": "(stereo not given) [Glafenine hydrochloride]", "percent growth inhibition": "6.41 ± 16"}, {"smiles": "COc1c(N2CCNC(C)C2)c(F)cc2c(=O)c(C(=O)O)cn(C3CC3)c12", "note": "(stereo not given) [Gatifloxacin]", "percent growth inhibition": "26.2 ± 8.2"}]}, {"system": "Klebsiella pneumoniae NCTC-13439", "experiment": "percent growth inhibition of drug + antibiotic vs DMSO control; higher = more growth inhibition", "conditions": "antibiotic (0.125x MIC): ciprofloxacin; 20 µM", "units": {"percent growth inhibition": "%"}, "values": [{"smiles": "N=C(NCCCCCCNC(=N)NC(=N)Nc1ccc(Cl)cc1)NC(=N)Nc1ccc(Cl)cc1", "note": "[Chlorhexidine]", "percent growth inhibition": "100.15 ± 0.021"}, {"smiles": "Cc1nc2n(c(=O)c1CCN1CCC(c3noc4cc(F)ccc34)CC1)CCCC2", "note": "[Risperidone]", "percent growth inhibition": "-11.1 ± 3"}, {"smiles": "C#C[C@]1(OC(C)=O)CC[C@H]2[C@@H]3CCC4=CC(=NO)CC[C@@H]4[C@H]3CC[C@@]21CC", "note": "(mixture of isomers) [Norgestimate]", "percent growth inhibition": "4.4 ± 13"}, {"smiles": "Cc1c(F)c(N2CCNC(C)C2)cc2c1c(=O)c(C(=O)O)cn2C1CC1", "note": "(stereo not given) [Grepafloxacin]", "percent growth inhibition": "51.2 ± 18"}, {"smiles": "COc1c(N2C[C@@H]3CCCN[C@@H]3C2)c(F)cc2c(=O)c(C(=O)O)cn(C3CC3)c12", "note": "[Moxifloxacin]", "percent growth inhibition": "99.24 ± 0.54"}, {"smiles": "CC(=O)CCCCn1c(=O)c2c(ncn2C)n(C)c1=O", "note": "[Pentoxifylline]", "percent growth inhibition": "5.4 ± 5.5"}, {"smiles": "CCN1CCN(c2cc3c(cc2F)c(=O)c(C(=O)O)cn3C2CC2)CC1", "note": "[Enrofloxacin]", "percent growth inhibition": "73.1 ± 13"}, {"smiles": "NC(=O)N/N=C/c1ccc([N+](=O)[O-])o1", "note": "[Nitrofural]", "percent growth inhibition": "16.3 ± 2.7"}, {"smiles": "NC1CCN(c2nc3c(cc2F)c(=O)c(C(=O)O)cn3-c2ccc(F)cc2F)C1", "note": "(stereo not given) [Tosufloxacin hydrochloride]", "percent growth inhibition": "99.03 ± 0.4"}, {"smiles": "NC1CCN(c2c(F)cc3c(=O)c(C(=O)O)cn(C4CC4)c3c2Cl)C1", "note": "(stereo not given) [Clinafloxacin]", "percent growth inhibition": "93.36 ± 0.75"}, {"smiles": "O=C(OCC(O)CO)c1ccccc1Nc1ccnc2cc(Cl)ccc12", "note": "(stereo not given) [Glafenine hydrochloride]", "percent growth inhibition": "5.01 ± 4.3"}, {"smiles": "COc1c(N2CCNC(C)C2)c(F)cc2c(=O)c(C(=O)O)cn(C3CC3)c12", "note": "(stereo not given) [Gatifloxacin]", "percent growth inhibition": "96.7 ± 1.2"}]}, {"system": "Klebsiella pneumoniae NCTC-13439", "experiment": "percent growth inhibition of drug + antibiotic vs DMSO control; higher = more growth inhibition", "conditions": "antibiotic (0.125x MIC): tigecycline; 7 µM", "units": {"percent growth inhibition": "%"}, "values": [{"smiles": "C[C@H](N)[C@H](O)c1cccc(O)c1", "note": "[Metaraminol bitartrate]", "percent growth inhibition": "8.48 ± 9.5"}, {"smiles": "Cc1c(F)c(N2CCNC(C)C2)cc2c1c(=O)c(C(=O)O)cn2C1CC1", "note": "(stereo not given) [Grepafloxacin]", "percent growth inhibition": "7.09 ± 6.5"}, {"smiles": "COc1c(N2C[C@@H]3CCCN[C@@H]3C2)c(F)cc2c(=O)c(C(=O)O)cn(C3CC3)c12", "note": "[Moxifloxacin]", "percent growth inhibition": "14.4 ± 14"}, {"smiles": "CC(=O)CCCCn1c(=O)c2c(ncn2C)n(C)c1=O", "note": "[Pentoxifylline]", "percent growth inhibition": "1.34 ± 3.2"}, {"smiles": "CCN1CCN(c2cc3c(cc2F)c(=O)c(C(=O)O)cn3C2CC2)CC1", "note": "[Enrofloxacin]", "percent growth inhibition": "7.12 ± 1.8"}, {"smiles": "NC1CCN(c2c(F)cc3c(=O)c(C(=O)O)cn(C4CC4)c3c2Cl)C1", "note": "(stereo not given) [Clinafloxacin]", "percent growth inhibition": "14.4 ± 11"}, {"smiles": "COc1c(N2CCNC(C)C2)c(F)cc2c(=O)c(C(=O)O)cn(C3CC3)c12", "note": "(stereo not given) [Gatifloxacin]", "percent growth inhibition": "17.5 ± 19"}]}]}
